Results on 40 molecules are retold here after PubChem BioAssay (EPA / NIEHS).

The source made the active and inactive calls. How the source made its calls: active means hit-call score of the fitted dose curve at least 0.9, where 1 is the maximum; inactive means score below 0.9.

Sequence of Myc proto-oncogene protein (Homo sapiens) (P01106 whole entry, looked up): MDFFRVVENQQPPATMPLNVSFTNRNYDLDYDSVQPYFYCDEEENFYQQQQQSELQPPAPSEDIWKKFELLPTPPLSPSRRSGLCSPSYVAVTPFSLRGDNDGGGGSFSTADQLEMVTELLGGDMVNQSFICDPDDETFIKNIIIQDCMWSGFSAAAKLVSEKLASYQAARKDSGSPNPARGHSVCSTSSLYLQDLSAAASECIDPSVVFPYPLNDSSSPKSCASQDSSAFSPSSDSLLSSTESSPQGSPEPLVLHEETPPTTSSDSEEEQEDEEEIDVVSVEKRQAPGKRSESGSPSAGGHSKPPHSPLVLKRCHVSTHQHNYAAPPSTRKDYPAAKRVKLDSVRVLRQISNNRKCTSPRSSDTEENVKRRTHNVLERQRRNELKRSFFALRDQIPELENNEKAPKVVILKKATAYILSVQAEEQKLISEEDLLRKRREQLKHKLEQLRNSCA

For the test, the target named is Myc proto-oncogene protein (Homo sapiens) (UniProt P01106). Kind of test: ATG_Myc_CIS: Attagene CIS-FACTORIAL HepG2 Assay for human Myelocytomatosis (Myc) Proto-Oncogene Transcription Factor (AID 2282990). The note with it: HepG2, Attagene cis-reporter transcription factor activity; actives raise or lower the signal. The protocol:
ATG_CIS is a cell-based, multiplexed-readout assay that uses HepG2, a human liver cell line, with measurements taken at 24 hours after chemical dosing in a 24-well plate.ATG_Myc_CIS is one of 52 assay component(s) measured or calculated from the ATG_CIS assay. It is designed to make measurements of mRNA induction, a form of inducible reporter, as detected with fluorescence intensity signals by Reverse transcription polymerase chain reaction (RT-PCR) and Capillary electrophoresis technology.Data from the assay component ATG_Myc_CIS was analyzed into 1 assay endpoint. This assay endpoint, ATG_Myc_CIS, was analyzed with bidirectional fitting relative to DMSO as the negative control and baseline of activity. Using a type of inducible reporter, measures of mRNA for gain or loss-of-signal activity can be used to understand the reporter gene at the transcription factor-level as they relate to the gene MYC. Furthermore, this assay endpoint can be referred to as a primary readout, because this assay has produced multiple assay endpoints where this one serves a reporter gene function. To generalize the intended target to other relatable targets, this assay endpoint is annotated to the dna binding intended target family, where the subfamily is basic helix-loop-helix leucine zipper.
Human liver HepG2 cells are transiently transfected with multiple reporter transcription units (MRTUs) in 6-well plates using FuGene 6 reagent (Roche; 3 ml FuGene/1 mg DNA). The MRTU constructs are regulated by a cis-regulating element (promoter). […] A major difference between the CIS and TRANS system is that in CIS activities of endogenous TFs are measured, whereas the TRANS assay evaluates changes in activities of exogenous, chimeric NR-Gal4 proteins. […] At the end of 24 hour incubation, total RNA was isolated using TriZol reagent (Invitrogen). The isolated RNA is then reverse-transcribed using oligo(dT) primer and Mo-MLV reverse transcriptase (Invitrogen) with DNAse I (Ambion) treatment for 30 min. The one-tenth of the produced cDNA was amplified by PCR using Taq DNA polymerase (Invitrogen) and two reporter sequence-specific primers. The PCR products were fluorescently labeled by primer extension with 6-arboxyfluorescein (6-FAM) 5'-labeled reporter sequence-specific primer (2 min at 95 C, 20 s at 68 C and 10 min at 72 C) and these products were digested with 5U of HpaI (New England Biolabs) for 2h at 37 C. The fragments were purified using Qiaquick PCR columns (Qiagen), analyzed on an ABI 3130xL genetic analyzer (Applied Biosystems) with peak positions identified by using a set of X-rhodamine (ROX)-labeled MapMarker1000 molecular weight standards (BioVentures). The raw capillary electrophoresis data was processed using Attagraph software (Attagene).
Turning to `CCc1cccc(CC)c1N`, the molecule was classed as inactive.

In the case of `CCCCC(CC)C(=O)OCCOCCOCCOC(=O)C(CC)CCCC` (stereo not given), the result was inactive.

Turning to `O=C(N[C@H](CO)[C@H](O)c1ccc([N+](=O)[O-])cc1)C(Cl)Cl`, the result was inactive.

Turning to `O=C(O)c1ccc2c(c1)nc(C(=O)NC1CCN(C3CC3)CC1)n2Cc1cc(-c2ccc(Cl)s2)on1`, the molecule was classed as inactive.

Regarding `c1ccc2cc3ccccc3cc2c1`, the call was inactive.

On to `CCCCCCCC/C=C\CCCCCCCC(=O)OC[C@@H](O)[C@H]1OC[C@H](O)[C@H]1O`, for which the molecule was called inactive.

Turning to `CNC(C)=O`, the molecule was classed as inactive.

For `OCc1c[nH]c2ccccc12`, the molecule was classed as inactive.

For the molecule `O=C(O)c1cccc(C(=O)O)c1`, the molecule was called inactive.

Take `c1ccc2c(c1)-c1cccc3c1c-2cc1ccccc13`: the call was inactive.

On to `CCCCN1C(=O)[C@@H]([C@H](O)C2CCCCC2)NC(=O)C12CCN(Cc1ccc(Oc3ccc(C(=O)O)cc3)cc1)CC2`, for which the outcome was inactive.

For `OCCNCCO`, the result was inactive.

Turning to `CCOc1ccc2[nH]cc(C(=O)NCc3ccccc3)c(=O)c2n1`, the call was inactive.

Consider `O=C(O)c1cccc(C[C@@H]2COc3ccc(OCc4nc5cc(F)ccc5s4)cc3[C@@H]2O)c1`, for which the molecule was classed as inactive.

For the molecule `C[C@@H](Oc1ccc(CNC(=O)c2cccnc2Oc2ccc3c(c2)OCO3)c(F)c1)C(=O)O`, the outcome was inactive.

In the case of `O=S(=O)(O)c1ccc(N=Nc2c(O)ccc3cc(S(=O)(=O)O)ccc23)cc1`, the molecule was called inactive.

For `OC[C@H]1O[C@@H]2O[C@H]3[C@H](O)[C@@H](O)[C@@H](O[C@H]4[C@H](O)[C@@H](O)[C@@H](O[C@H]5[C@H](O)[C@@H](O)[C@@H](O[C@H]6[C@H](O)[C@@H](O)[C@@H](O[C@H]7[C@H](O)[C@@H](O)[C@@H](O[C@H]1[C@H](O)[C@H]2O)O[C@@H]7CO)O[C@@H]6CO)O[C@@H]5CO)O[C@@H]4CO)O[C@@H]3CO`, the outcome was inactive.

As to `OC[C@H]1O[C@@](CO)(O[C@H]2O[C@H](CO)[C@@H](O)[C@H](O)[C@H]2O)[C@@H](O)[C@@H]1O`, the result was inactive.

For `OCCOCCOCCO`, the molecule was classed as inactive.

`Cc1ccc(S(=O)(=O)NC(=O)NN2CCCCCC2)cc1`: the result was inactive.

Consider `c1ccc2ncccc2c1`, for which the molecule was called inactive.

As a reminder, the AC50 is the midpoint of the concentration-response curve, whichever way the signal moves. As for `CCCCCCCCCCCCCCO`, the AC50 is 166 µM (active).

For `CCCC(CCC)C(=O)O`, the result was inactive.

In the case of `O=S(=O)(O)CCC(F)(F)C(F)(F)C(F)(F)C(F)(F)C(F)(F)C(F)(F)F`, the call was inactive.

On to `CC(C)C(=O)Nc1ccc([N+](=O)[O-])c(C(F)(F)F)c1`, for which the molecule was classed as inactive.

`FC(F)(F)C(F)(F)C(F)(F)C(F)(F)C(F)(F)C(F)(F)I`: the call was inactive.

As to `CC(C)CCCCCCOC(=O)C1CCCCC1C(=O)OCCCCCCC(C)C` (stereo not given), the molecule was called inactive.

For the molecule `S=P(N1CC1)(N1CC1)N1CC1`, the molecule was called inactive.

Take `OC(O)(C(F)C(O)(O)C(F)(F)F)C(F)(F)F`: the result was inactive.

Take `NC(N)=O`: the molecule was called inactive.

Turning to `Nc1ccn([C@@H]2O[C@H](CO)[C@@H](O)[C@@H]2O)c(=O)n1`, the result was inactive.

As to `O=S1(=O)CCCO1`, the call was inactive.

`OC(Cn1cncn1)(Cn1cncn1)c1ccc(F)cc1F`: the call was inactive.

Take `FC(F)(F)COC(OCC(F)(F)F)OCC(F)(F)F`: the molecule was called inactive.

Consider `CCn1nc(C)c2c1C(=O)NCC(c1ccc(O)cc1)=N2`, for which the result was inactive.

`OCc1ccccc1`: the result was inactive.

Consider `CCCCCCOC(=O)CC(CC(=O)OCCCCCC)(OC(=O)CCC)C(=O)OCCCCCC`, for which the outcome was inactive.

As to `CCCCCOC(C)=O`, the result was inactive.

With `Cc1nc(-c2ccccn2)ncc1C(=O)Nn1cc(C)c2cc(F)ccc21`, the molecule was classed as inactive.

Take `FC(F)=C(F)C(F)(F)C(F)(F)C(F)(F)C(F)(F)C(F)(F)C(F)(F)F`: the outcome was inactive.
